The values that follow come from PubChem BioAssay.

The nature of test [1]: inhibitors of TNFa-induced NFkB p65 translocation, primary screen, imaging, HUVEC, MLSMR starter and 10KST1 sets (AID 438;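 active = inhibition above 20% together with a positive visual image hit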;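 note: compound added about 3h40 before a 20 min TNFalpha stimulation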;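 for inhibition: signal is the nuclear over cytoplasmic p65 intensity ratio per well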). The settings on record: HUVEC TNFa-induced p65 nuclear translocation; cell count: measured here: nuclei count (cytotoxicity indicator), at 2.08 µM; inhibition: at 2 µM, stronger effect = higher value, 0% TNFa-plus-vehicle, 100% no-TNFa wells.
Test [2] is described as follows: reduction of polyQ htt aggregates in cells – imaging, exon1htt(103Q)mCFP cells, high-content imaging, primary screen (AID 483;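 active = visual image review flags a hit and inhibition of aggregation exceeds 20%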;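 note: compound exposure lasted 3 days before fixation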;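 for nuclei count: percent of the per-plate median nuclei count of sample wells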). The settings on record: exon1htt(103Q)mCFP cell line, aggregate imaging, at 2 µM; inhibition of aggregation: stronger effect = higher value; nuclei count: measured here: cell count, toxicity.
Test [3] is described as follows: endothelial E-selectin expression blockers – imaging, HUVEC, immunofluorescence, MLSMR starter and 10KST1 sets, primary screen (AID 487;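 active = visually confirmed hit in the image check and inhibition above 20%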;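 for inhibition: signal is fraction of cell area covered by stained E-selectin grains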;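 for nuclei count: 100% = median nuclei count of all wells on the same plate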). The conditions noted are these: HUVEC TNFalpha-induced E-selectin immunofluorescence imaging, at 2 µM; inhibition: stronger effect = higher value; nuclei count: measured here: cell number, toxicity.
The target in test [4] is Voltage-gated potassium channel subunit beta-2 (Rattus norvegicus) (UniProt P62483). As to the kind of experiment: inhibitors of rat Kvbeta2 reductase activity – biochemical, NADPH fluorescence, primary screen (AID 622;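 active = fluorescence slope higher than the sample average by over 3 SD, cut at about -0.22 in these data, passing the limit was not always enough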;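 note: slope of raw intensity against log time taken from 70 to 1610 s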). The settings on record: recombinant KvBeta, 4-cyanobenzaldehyde reduction, at 10 µM, stronger effect = higher value.
For test [5] the target is unchanged. Nature of the test: enhancers of rat Kvbeta2 NADPH turnover – biochemical, NADPH fluorescence, primary screen (AID 623;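 active = NADPH fluorescence slope more negative than the mean of all samples by about 3 SD, 99.7% confidence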;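 note: fluorescence intensity change per second fitted from 20 to 320 s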). The conditions noted are these: Recombinant KvBeta, NADPH fluorescence decrease slope, 10 min; at 10 µM; stronger effect = lower value.
Test [6] addresses Alpha-2C adrenergic receptor (Homo sapiens) (UniProt P18825). As to the kind of experiment: compounds altering alpha2C-coupled GIRK flux – cell-based, HEK293 alpha2C/GIRK1/2, thallium flux, primary screen (AID 624;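 active = fluorescence slope after compound addition differing from the mean of all screened samples at 99.7% confidence, in either direction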;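 note: slope of fluorescence ratio to pre-addition baseline per second over 15 to 24 s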). The conditions noted are these: thallium flux BTC fluorescence, at 10 µM, actives lie on both sides.
Test [7] in a line: blockers of RIG-like receptor reporter activation – cell-based, Sendai virus stimulus, luciferase, 10K MLSCN set, TLR/RLR signaling modifier project, primary screen (AID 602276;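 active = inhibition at or above 50% at 10 µM; inactive = inhibition below 50%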;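 note: firefly luciferase from ISG56 promoter only with Renilla not read in this screen; 0% = Sendai virus plus DMSO and 100% = medium plus DMSO without virus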). The conditions noted are these: HEK293 RL24 IRF3 luciferase reporter, at 10 µM, stronger effect = higher value.
Test [8] can be described thus: TLR3 IRF3 reporter activation blockers – cell-based, poly I:C stimulus, luciferase, 10K MLSCN set, primary screen (AID 602277). The settings on record: HEK293-TLR3 RL24 IRF3 luciferase reporter, at 10 µM, stronger effect = higher value.

Active and inactive are the calls of the source.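 Rule for the calls, unless noted: active = inhibition of the reporter signal at or above 50%; inactive = inhibition below 50%.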

Chain of Alpha-2C adrenergic receptor (Homo sapiens) (P18825 whole entry, looked up): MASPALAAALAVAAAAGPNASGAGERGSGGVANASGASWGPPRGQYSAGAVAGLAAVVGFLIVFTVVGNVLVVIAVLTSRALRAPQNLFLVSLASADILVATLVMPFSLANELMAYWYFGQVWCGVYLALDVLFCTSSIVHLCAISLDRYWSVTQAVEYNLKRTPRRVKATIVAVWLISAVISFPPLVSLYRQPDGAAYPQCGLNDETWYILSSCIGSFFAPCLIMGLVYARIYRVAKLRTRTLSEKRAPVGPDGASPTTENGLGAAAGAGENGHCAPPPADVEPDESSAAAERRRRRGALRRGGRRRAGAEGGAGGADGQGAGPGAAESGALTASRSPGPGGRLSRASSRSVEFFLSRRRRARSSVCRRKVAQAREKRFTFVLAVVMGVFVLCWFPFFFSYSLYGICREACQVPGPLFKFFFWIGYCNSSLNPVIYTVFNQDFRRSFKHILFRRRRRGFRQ
Chain of Voltage-gated potassium channel subunit beta-2 (Rattus norvegicus) (P62483 whole entry, looked up): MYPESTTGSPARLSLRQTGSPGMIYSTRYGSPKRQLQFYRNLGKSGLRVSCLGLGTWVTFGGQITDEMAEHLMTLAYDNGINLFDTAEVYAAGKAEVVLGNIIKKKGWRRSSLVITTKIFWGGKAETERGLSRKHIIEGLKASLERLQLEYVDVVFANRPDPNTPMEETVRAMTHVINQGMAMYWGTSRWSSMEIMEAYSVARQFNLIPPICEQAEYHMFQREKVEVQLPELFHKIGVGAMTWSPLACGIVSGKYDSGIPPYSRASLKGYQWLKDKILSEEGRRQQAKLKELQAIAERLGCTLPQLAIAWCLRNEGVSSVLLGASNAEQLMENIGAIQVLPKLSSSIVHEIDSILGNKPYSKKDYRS

One may read the inhibition as the change of the read-out against control, counted positive when it falls. On to `CCOC(=O)C1CCN(c2c(N(C)Cc3ccco3)c(=O)c2=O)CC1`, for which the cell count in test [1] came out at 789. Further, the inhibition in test [1] was 0.9% (inactive); in test [3], -33.1% (inactive); in test [7] it was 5.07% (inactive); in test [8], 22.7% (inactive). Also, the inhibition of aggregation in test [2] is 3.8% (inactive). Moreover, the nuclei count in test [2] stood at 103%; in test [3], 114%. For the same compound, in test [4], the fluorescence slope was -0.576 (inactive). The NADPH fluorescence slope in test [5] was -2.6e-05 (inactive). The slope in test [6] is 0.00601 (inactive).
For the compound `CN1CCCC(OC(=O)c2ccc3c(c2)OCCO3)C1` (centres undefined), the cell count in test [1] worked out at 214. Moreover, the inhibition in test [1] was -1.4% (inactive); in test [3], -1% (inactive); in test [7], -0.0614% (inactive); in test [8], -12.6% (inactive). Also, the inhibition of aggregation in test [2] was 23.1% (inactive). The nuclei count in test [2] is 102%; in test [3], 70.3%. Besides, the fluorescence slope in test [4] is -0.418 (inactive). Further, the NADPH fluorescence slope in test [5] is -6.9e-05 (inactive). The slope in test [6] was 0.00576 (inactive).
In the case of `O=C(CC(C(=O)N1CCc2ccccc21)n1ccnc1)NCc1cccnc1` (centres undefined), in test [1], the cell count amounted to 655. For the same compound, the inhibition in test [1] is -2.2% (inactive); in test [3], -67% (inactive); in test [7], 10.8% (inactive); in test [8] it was 20.7% (inactive). The inhibition of aggregation in test [2] is 23.5% (inactive). Moreover, the nuclei count was 122% in test [2] and 119% in test [3]. Also, the fluorescence slope in test [4] is -0.446 (inactive). The NADPH fluorescence slope in test [5] was 9.2e-07 (inactive). The slope in test [6] was 0.00564 (inactive).
Regarding `Cc1nnc(SCC(=O)NCc2ccccc2)s1`, the cell count in test [1] was 513. Moreover, the inhibition in test [1] is -11.9% (inactive); in test [3], 10.5% (inactive); in test [7], 1.7% (inactive); in test [8], 30.9% (inactive). For the same compound, the inhibition of aggregation in test [2] was 27.7% (inactive). For the same compound, the values for the nuclei count in test [2] and in test [3] were 78.7% and 120%, respectively. Besides, the fluorescence slope in test [4] is -0.447 (inactive). Besides, the NADPH fluorescence slope in test [5] was -2.7e-05 (inactive). Also, the slope in test [6] is 0.00344 (inactive).
With `COc1ccc(S(=O)(=O)Nc2cc(C)on2)cc1OC`, the cell count in test [1] stood at 455. Also, the inhibition in test [1] was 6.5% (inactive); in test [3], -171% (inactive); in test [7], 7.69% (inactive); in test [8] it was 12.8% (inactive). For the same compound, the inhibition of aggregation in test [2] was -7.8% (inactive). Further, the nuclei count in test [2] came to 109%; in test [3] it was 136%. Besides, the fluorescence slope in test [4] is -0.523 (inactive). In test [5], the NADPH fluorescence slope is 9.2e-06 (inactive). For the same compound, in test [6], the slope was 0.00556 (inactive).
As for `O=C(c1cnc2n(c1=O)CCS2)N1CCc2ccccc21`, the cell count in test [1] amounted to 529. The inhibition in test [1] was 9.1% (inactive); in test [3], -39.6% (inactive); in test [7], 14.9% (inactive); in test [8], 27% (inactive). Further, in test [2], the inhibition of aggregation was -15.5% (inactive). Also, the nuclei count in test [2] and in test [3] was 114% each time. Besides, the fluorescence slope in test [4] was -0.51 (inactive). For the same compound, in test [5], the NADPH fluorescence slope was 4.8e-06 (inactive). Besides, the slope in test [6] was 0.00669 (inactive).
Turning to `N#CCOc1nc(N2CCOCC2)nc(N2CCOCC2)n1`, in test [1], the cell count was 552. The inhibition is -30.6% (inactive) in test [1], -10.4% (inactive) in test [3], 10.5% (inactive) in test [7] and 18.6% (inactive) in test [8]. Besides, in test [2], the inhibition of aggregation is 3% (inactive). Also, the nuclei count in test [2] is 76.6%; in test [3], 100%. Also, in test [4], the fluorescence slope was -0.287 (inactive). The NADPH fluorescence slope in test [5] is -4.5e-05 (inactive). Besides, in test [6], the slope was 0.00534 (inactive).
For the compound `O=C(CSc1nnc2c3cc(F)ccc3nc(-c3ccccc3)n12)N1CCOCC1`, the cell count in test [1] was found to be 597. The inhibition in test [1] was 4.9% (inactive); in test [3], -23.2% (inactive); in test [7] it was -0.506% (inactive); in test [8], -0.765% (inactive). In test [2], the inhibition of aggregation was -0.6% (inactive). Also, the values for the nuclei count in test [2] and in test [3] were 104% and 96.3%, respectively. Further, the fluorescence slope in test [4] was -0.37 (inactive). Also, the NADPH fluorescence slope in test [5] is -7.1e-06 (inactive). For the same compound, the slope in test [6] was 0.00625 (inactive).
In the case of `O=C(CNc1ccc(Oc2ccccc2)cc1)N1CCOCC1`, in test [1], the cell count is 622. Further, the inhibition was -26.3% (inactive) in test [1], -25.6% (inactive) in test [3], 18.1% (inactive) in test [7] and 3.08% (inactive) in test [8]. In test [2], the inhibition of aggregation was 2.1% (inactive). The nuclei count in test [2] was 103%; in test [3], 97.4%. Besides, the fluorescence slope in test [4] is -0.541 (inactive). The NADPH fluorescence slope in test [5] is -0.000138 (inactive). For the same compound, the slope in test [6] is 0.00652 (inactive).
